Here are results for seven compounds from PubChem BioAssay (EPA / NIEHS).

Read-out in test [1]: Interleukin-8 (IL8), CXCL8 (gene 3576)
Briefly: BSK_KF3CT_IL8: BioMAP Diversity Plus: KF3CT Assay for Interleukin-8 (IL8) Biomarker Activity (AID 2284254). To be noted: primary human keratinocytes with fibroblasts. On the procedure:
BSK_KF3CT is a cell-based, multiplexed-readout assay that uses keratinocytes and foreskin fibroblasts, a human skin primary cell co-culture, with measurements taken at 24 hours after chemical dosing in a 96-well plate.BSK_KF3CT_IL8 is an assay component measured in the BSK_KF3CT assay. It measures IL-8 antibody related to regulation of gene expression using ELISA technology.Data from the assay component BSK_KF3CT_IL8 was analyzed at the endpoint, BSK_KF3CT_IL8, in the positive analysis fitting direction relative to DMSO as the negative control and baseline of activity. Using a type of binding reporter, gain or loss-of-signal activity can be used to understand protein changes. To generalize the intended target to other relatable targets, this assay endpoint is annotated to the 'cytokine' intended target family, where the subfamily is 'interleukins'.
(§1) The levels of cell surface (or secreted, indicated by the prefix "s") biomarker endpoints were measured by ELISA. Overt cytotoxicity to cells in confluent adherent cultures (all systems other than the BT system) was assessed by measuring total protein levels using sulforhodamine B (SRB) staining in parallel cultures at the time of biomarker measurements, indicated as SRB endpoints. For proliferation assays for adherent cell types, individual cell types are cultured at sub-confluence and relative cell numbers quantified by SRB staining at time points optimized for each system (48 h: 3C and CASM3C systems; 72 h: BT and HDF3CGF systems; 96 h: SAg system). SRB was performed by staining cells with 0.1% SRB after fixation with 10% TCA and reading wells at 560 nm.Viability and proliferation of PBMC (T cells) was quantified by Alamar Blue reduction for the SAg and BT systems. For PBMC viability (referred to as PBMC Cytotoxicity within the assay endpoint names), cells were plated (75,000/well in a 96-well plate) and then chemical samples added for 1 h before addition of activators, SEB and TSST-1 (20 ng/mL final concentration each). Cells were incubated for 90 h. Then, Alamar Blue (20 uL/well) (Invitrogen, Cat DAL1100) was added for 6 h, and the plates were read with a fluorescence microplate reader at 546/580 nm (excitation/emission). For PBMC proliferation, cells were plated and activated as above but incubated for only 16 h prior to addition of Alamar Blue. Plates were read after 6 h.

Read-out in test [2]: Macrophage Inflammatory Protein-1 Alpha (MIP1a), CCL3 (gene 6348)
Nature of the test: BSK_IMphg_MIP1a: BioMAP Diversity Plus: IMphg Assay for Macrophage Inflammatory Protein-1 Alpha (MIP1a) Biomarker Activity (AID 2284255). The settings on record: primary human endothelial cells with macrophages. In short, it runs like this:
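Co-culture of human venular endothelial cells and macrophages exposed to compounds for 24 h; MIP-1a measured by ELISA relative to DMSO. Cytotoxicity assessed in parallel cultures by sulforhodamine B total-protein staining at 560 nm.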

Read-out in test [3]: Plasminogen activator inhibitor-1 (PAI1), SERPINE1 (gene 5054)
Nature of the test: BSK_MyoF_PAI1: BioMAP Diversity Plus: MyoF Assay for Plasminogen activator inhibitor-1 (PAI1) Biomarker Activity (AID 2284256).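 As to outcome: PAI-1 protein level measured by ELISA in fibroblast cultures; PAI-1 read 24 h after compound addition.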 To be noted: primary human lung fibroblasts. In short, it runs like this: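 ELISA read-out of PAI-1 from primary human lung fibroblast cultures 24 h after dosing; gain-of-signal fit versus DMSO control.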

Read-out in another test: CD69, CD69 (gene 969)
Briefly: BSK_IMphg_CD69: BioMAP Diversity Plus: IMphg Assay for CD69 Biomarker Activity (AID 2284257). To be noted: primary human endothelial cells with macrophages. In short, it runs like this: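 Human venular endothelial cells co-cultured with macrophages; CD69 quantified by ELISA 24 h after compound addition. Activity fitted in the positive direction relative to DMSO baseline; cytotoxicity tracked in parallel cultures via SRB total-protein staining.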

Read-out in test [4]: Eotaxin 3, CCL26 (gene 10344)
Briefly: BSK_BF4T_Eotaxin3: BioMAP Diversity Plus: BF4T Assay for Eotaxin 3 Biomarker Activity (AID 2284258). To be noted: primary human bronchial epithelial cells with fibroblasts. In short, it runs like this: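 Co-culture of human bronchial epithelial cells and dermal fibroblasts, exposed to chemicals for 24 h versus DMSO. Eotaxin-3 quantified by ELISA; cytotoxicity checked in parallel cultures by sulforhodamine B total-protein staining.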

Read-out in test [5]: Monocyte Chemoattractant Protein-1 (MCP1), CCL2 (gene 6347)
Nature of the test: BSK_BF4T_MCP1: BioMAP Diversity Plus: BF4T Assay for Monocyte Chemoattractant Protein-1 (MCP1) Biomarker Activity (AID 2284259). To be noted: primary human bronchial epithelial cells with fibroblasts. In short, it runs like this:
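Co-culture of bronchial epithelial cells and dermal fibroblasts dosed with chemical; MCP-1 measured by ELISA 24 h later. Activity fitted in positive direction versus DMSO; cytotoxicity checked by SRB staining in parallel cultures.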

Read-out in test [6]: Intercellular Adhesion Molecule 1 (ICAM1), ICAM1 (gene 3383)
Nature of the test: BSK_BF4T_ICAM1: BioMAP Diversity Plus: BF4T Assay for Intercellular Adhesion Molecule 1 (ICAM1) Biomarker Activity (AID 2284260). To be noted: primary human bronchial epithelial cells with fibroblasts. In short, it runs like this:
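Co-culture of human bronchial epithelial cells and dermal fibroblasts exposed 24 h to chemical; cell-surface ICAM-1 quantified by ELISA. Parallel SRB total-protein staining assessed cytotoxicity; activity fitted relative to DMSO.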

Read-out in test [7]: Interleukin-8 (IL8), CXCL8 (gene 3576)
Briefly: BSK_MyoF_IL8: BioMAP Diversity Plus: MyoF Assay for Interleukin-8 (IL8) Biomarker Activity (AID 2284261). To be noted: primary human lung fibroblasts. An outline of the steps: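 ELISA read-out of IL-8 from primary human lung fibroblasts, 24 h post-dose; positive-direction curve fitting relative to DMSO vehicle baseline.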

Read-out in a further test: CD90, THY1 (gene 7070)
Briefly: BSK_BF4T_CD90: BioMAP Diversity Plus: BF4T Assay for CD90 Biomarker Activity (AID 2284262). The settings on record: primary human bronchial epithelial cells with fibroblasts. On the procedure: BSK_BF4T is a cell-based, multiplexed-readout assay that uses bronchial epithelial cells and dermal fibroblasts, a human vascular primary cell, with measurements taken at 24 hours after chemical dosing in a microplate: 96-well plate.BSK_BF4T_CD90 is an assay component measured in the BSK_BF4T assay. It measures CD90 antibody related to regulation of gene expression using ELISA technology.Data from the assay component BSK_BF4T_CD90 was analyzed at the endpoint, BSK_BF4T_CD90, in the positive analysis fitting direction relative to DMSO as the negative control and baseline of activity. Using a type of binding reporter, gain or loss-of-signal activity can be used to understand protein changes. To generalize the intended target to other relatable targets, this assay endpoint is annotated to the 'cytokine' intended target family, where the subfamily is 'inflammatory factor'.
as §1

Read-out in test [8]: Interleukin-8 (IL8), CXCL8 (gene 3576)
Briefly: BSK_BF4T_IL8: BioMAP Diversity Plus: BF4T Assay for Interleukin-8 (IL8) Biomarker Activity (AID 2284263). The settings on record: primary human bronchial epithelial cells with fibroblasts. In short, it runs like this: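 Human bronchial epithelial cells with dermal fibroblasts co-culture; IL-8 measured by ELISA 24 hours after dosing, fitted vs DMSO. Cytotoxicity tracked in parallel cultures by SRB total-protein staining.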

Structures are written as SMILES. Where “and” joins values, the source holds several entries; their conditions need not be identical. Equal entries are not always repeated. Some structures have more than one record in an assay (separate samples or runs), and their calls can disagree. Calls of active or inactive are those of the source. The calls were made as follows: active = hit-call score of the fitted dose curve at least 0.9, where 1 is the maximum; inactive = score below 0.9.

The AC50 is the concentration at which the activity in the assay is half-maximal. As for `NCC(F)(F)C(F)(F)C(F)(F)C(F)(F)C(F)(F)C(F)(F)C(F)(F)F`, the AC50 in [1] is 13.5 µM (active); in test [5], 220 nM (active). For the same compound, the outcome is “inactive” in test [1]; “inactive” in [2]; “inactive” in [3]; “inactive” in the test with CD69, CD69 (gene 969); “inactive” in test [4]; “inactive” in test [5]. Also, the outcome is “inactive” in [6]; “inactive” in test [7]; “inactive” with CD90, THY1 (gene 7070); “inactive” in test [8].
In the case of `C[C@@H]1C[C@H]2[C@@H]3CCC4=CC(=O)C=C[C@]4(C)[C@@]3(F)[C@@H](O)C[C@]2(C)[C@@]1(O)C(=O)COP(=O)(O)O`, the outcome in test [1] was “inactive”; in [3] it was “inactive”; with CD69, CD69 (gene 969) it was “inactive”; in test [4], “inactive”; in test [5] it was “inactive”; in test [6] it was “inactive”. For the same compound, the outcome in test [7] was “inactive”; with CD90, THY1 (gene 7070), “inactive”; in test [8], “inactive”. The half-maximal activity concentration (AC50) in test [2] is 946 nM (active) and 574 nM (active); in test [4] it was 951 nM (active).
For `CCCCCCCCCCCCCC[N+](C)(C)C`, the figures for the AC50 in test [3] and in [7] were 3.69 µM (active) and 9.47 µM (active), respectively.
Turning to `C=C(C)C(=O)OCCC(F)(F)C(F)(F)C(F)(F)C(F)(F)C(F)(F)C(F)(F)F`, the outcome is “inactive” in test [1]; “inactive” in test [2]; “inactive” in test [3]; “inactive” in the test with CD69, CD69 (gene 969); “inactive” in test [4]; “inactive” in [5]. Besides, the outcome in test [6] was “inactive”; in test [7], “inactive”; in the test with CD90, THY1 (gene 7070), “inactive”; in test [8], “inactive”.
Regarding `OCCC(F)(F)C(F)(F)C(F)(F)C(F)(F)C(F)(F)C(F)(F)C(F)(F)C(F)(F)F`, the outcome in [1] is “inactive”; in [2], “inactive”; in [7], “inactive”; with CD90, THY1 (gene 7070), “inactive”; in test [8], “inactive”. Besides, the AC50 was 17.1 µM (active) and 11.1 µM (active) in test [3]; 30 µM (active) and 7.45 µM (active) with CD69, CD69 (gene 969); 13.5 µM (active) and 9.61 µM (active) in [4]; 21.2 µM (active) and 30 µM (active) in test [5]; 30 µM (active) in [6]; 14.9 µM (active) in test [7].
As for `FC(F)(I)C(F)(F)C(F)(F)C(F)(F)C(F)(F)C(F)(F)I`, the AC50 in test [1] was 6.35 µM (active) [middle of 5 runs]; in test [3] it was 6 µM (active) [middle of 5 runs]; with CD69, CD69 (gene 969), 37.9 µM (active) [middle of 5 runs]; in test [4], 8.19 µM (active) [middle of 5 runs]; in test [5] it was 8.32 µM (active) [middle of 5 runs]; in [7], 15 µM (active) and 16.4 µM (active) and 15.6 µM (active). The AC50 in the test with CD90, THY1 (gene 7070) was 6.21 µM (active); in test [8], 14.9 µM (active) [middle of 5 runs]. Moreover, the outcome in test [7] was “inactive”; in the test with CD90, THY1 (gene 7070) it was “inactive”.
For the compound `OCCC(F)(F)C(F)(F)C(F)(F)C(F)(F)C(F)(F)C(F)(F)F`, the outcome is “inactive” in test [1]; “inactive” in test [2]; “inactive” in test [3]; “inactive” with CD69, CD69 (gene 969); “inactive” in test [4]; “inactive” in [5]. In addition, the outcome in test [6] was “inactive”; in test [7], “inactive”; in the test with CD90, THY1 (gene 7070) it was “inactive”; in [8] it was “inactive”. In [2], the AC50 was 42.4 µM (active).
